Source: PubChem (National Center for Advancing Translational Sciences (NCATS))
Compounds with a hit are over-represented: about 19% of the library has one in this group of screens.
DT40 TDP1 CPT = qHTS for Inhibitors of human tyrosyl-DNA phosphodiesterase 1 (TDP1): qHTS in cells in presence of CPT. Potency, µM (titrated, usually from 46.2 µM), inactives show at the top dose activity change, negative = growth inhibition, hits mostly inhibitors. chicken DT40 Tdp1-/-;hTDP1 cells + 20 nM CPT, ATP luminescence, 48 h. 12% of 420,000 active; note: potency is the fitted concentration of half-maximal effect; nearly all actives have a fitted effect of over 55% in size
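Cell growth measured by CellTiter-Glo luminescence after a minimum 48 h, 37 C compound exposure with 20 nM CPT in Tdp1-knockout DT40 cells stably expressing hTDP1, seeded 400/well; qHTS titration format.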
DT40 TDP1 no CPT = qHTS for Inhibitors of human tyrosyl-DNA phosphodiesterase 1 (TDP1): qHTS in cells in absence of CPT; DT40 Tdp1-/- hTDP1 cells, no CPT, ATP luminescence, 48 h; Potency, µM (top dose mostly 46.2 µM), for the others: at the highest dose activity change, negative = growth inhibition, most hits filed as inhibitors; 15% of 420,000 active; AID 686978, 2013; note: potency is the fitted concentration of half-maximal effect; nearly all actives have a fitted effect of over 55% in size
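Growth kinetics read by CellTiter-Glo luminescence after ≥48 hr at 37 °C. Cells: DT40 Tdp1-/- stably carrying human TDP1, 400 per well, compound exposure in the absence of CPT (DMSO vehicle).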
HT1080 IDH1KD tx = qHTS for induction of synthetic lethality in tumor cells producing 2HG: qHTS for the HT-1080-IDH1KD cell line; HT-1080 IDH1 knockdown viability, ATP luminescence, 48 h; Potency, µM (titrated, usually from 46.1 µM), for the others: at the highest dose activity, negative = toxicity, most hits filed as cytotoxic; 2% of 360,000 active;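 note: potency is the fitted concentration of half-maximal effect; 0% = DMSO wells and -100% = cell-free medium wells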
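Viability of IDH1-knockdown HT-1080 fibrosarcoma cells was assessed by CellTiter-Glo after 48 h at 37 °C with titrated compound; concentration-effect curves were classified by fit quality and response size.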
ELG1 DNA repair = qHTS screen for small molecules that inhibit ELG1-dependent DNA repair in human embryonic kidney (HEK293T) cells expressing luciferase-tagged ELG1 | HEK293T ELG1-luciferase reporter, luminescence, 16 h; DNA damage induced by 5-fluorouridine | AID 504467, 2011 | 2.3% of 330,000 active | Potency, µM (top dose mostly 46.1 µM), for inactives: at the highest dose activity change, negative = inhibition, most hits filed as inhibitors; note: potency is the fitted concentration of half-maximal effect; nearly all actives have a fitted effect of over 55% in size
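HEK293T cells expressing luciferase-tagged ELG1 (2,000/well) received 5-Fluorouridine plus compound or DMSO for 16 hr at 37 °C. Luciferase was read by ONE-Glo luminescence after 30 min at room temperature.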
HT1080-NT tox = qHTS for induction of synthetic lethality in tumor cells producing 2HG: qHTS for the HT-1080-NT fibrosarcoma cell line; HT-1080-NT fibrosarcoma viability, CellTiter-Glo ATP luminescence, 48 h; 1.6% of 360,000 active; Potency, µM (highest dose often 46.1 µM), for the others: at the top dose activity, negative = less viability, usual class: cytotoxic; AID 686970, 2013;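 note: NT is the 2HG producing partner of a matched IDH1 knockdown line; potency is the fitted concentration of half-maximal effect; 0% = DMSO-treated cells and -100% = media-only wells without cells; nearly all actives have a fitted effect of over 55% in size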
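Viability of the 2HG-overproducing fibrosarcoma line after 48 hours of compound exposure at 37 degrees C was determined by luminescence with CellTiter-Glo, and concentration-effect curves were then fitted and categorized.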
IL-1B inflam inh = qHTS for Inhibitors of Inflammasome Signaling: IL-1-beta AlphaLISA Primary Screen; AID 743279, 2014; activity change, % at 57.5 µM; THP-1 LPS/ATP IL-1B secretion, AlphaLISA, 16 h; hits give low values; 4.7% of 360,000 active; in the data active = activity change below about -50%; inconclusive = mostly about -30% to -49%
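THP-1 cells pretreated 1 hr with compounds (up to 57.5 uM final), then stimulated with LPS (250 ng/mL final) plus ATP (1.25 mM final); secreted IL-1B measured by AlphaLISA after 16 hr, decreased signal indicating inhibition.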
An asterisk follows results filed as active; [ ] = another dose, or the depositor's remark. Unless noted, calls come from the whole dose curve; as a rule, active = well fitted curve in the direction sought with a large enough effect; inconclusive = small, poorly fitted or top-dose-only effect, or another doubt; inactive = no such curve, though single readings can be large; an effect the other way counts as inactive or inconclusive. Unless noted, % is set by controls: 0 for no effect and ±100 for the full control effect.

For COc1ccccc1N1CCN(C(=O)CSc2ncnc3scc(-c4ccccc4)c23)CC1 the results were DT40 TDP1 CPT inconclusive, DT40 TDP1 no CPT 16.4µM*, HT1080 IDH1KD tx -13.9%, ELG1 DNA repair inconclusive, HT1080-NT tox -8.2% and IL-1B inflam inh -16.4.
For CCCCOc1ccc(N2C(N)=NC(N)=NC23CCCCC3)cc1 the results were DT40 TDP1 CPT 9.2µM*, DT40 TDP1 no CPT 6.51µM*, HT1080 IDH1KD tx -23.7%, ELG1 DNA repair -16.9%, HT1080-NT tox -3.0% and IL-1B inflam inh -14.8.
Screening COc1ccc(C)cc1NC(=O)CCc1ccc(S(=O)(=O)N2CCOCC2)cc1 returned DT40 TDP1 CPT 0.1%, DT40 TDP1 no CPT 1.9%, HT1080 IDH1KD tx -9.8%, ELG1 DNA repair -1.7%, HT1080-NT tox -1.2% and IL-1B inflam inh 14.6.
For CN(C)C(=O)c1ccc(-c2ccc3ncnc(N4CCC(C(=O)O)CC4)c3c2)cc1 the results were DT40 TDP1 CPT -9.5% and DT40 TDP1 no CPT -1.6%.
CC(C)C1C(=O)N(Cc2cn(CCC3OCCCO3)nn2)CCS(=O)(=O)N1Cc1ccc(-c2ccc(Cl)cc2)cc1 (stereo not drawn) was read as DT40 TDP1 CPT inconclusive, DT40 TDP1 no CPT 23.1µM*, HT1080 IDH1KD tx 8.3%, HT1080-NT tox 6.0% and IL-1B inflam inh 40.4.
For Cc1ccc(C(=O)N2CCN(S(=O)(=O)c3ccccc3)CC2)s1 the results were DT40 TDP1 CPT -11.0%, DT40 TDP1 no CPT -25.6%, HT1080 IDH1KD tx 0.2%, ELG1 DNA repair -7.2%, HT1080-NT tox -9.8% and IL-1B inflam inh -2.1.
Cc1ccc(C(=O)NCC2CCCO2)cc1S(=O)(=O)N1CCCCC1 (stereo not drawn) was read as DT40 TDP1 CPT -0.5%, DT40 TDP1 no CPT 4.3%, HT1080 IDH1KD tx 5.3%, ELG1 DNA repair 1.6%, HT1080-NT tox -0.4% and IL-1B inflam inh 7.0.
Screening CCn1c(C(=O)N2CCC(C(=O)NCCCSC3CCCCC3)CC2)cc2sccc21 returned DT40 TDP1 CPT inconclusive, DT40 TDP1 no CPT 18.4µM*, HT1080 IDH1KD tx -4.0%, ELG1 DNA repair 20.6µM*, HT1080-NT tox -12.2% and IL-1B inflam inh 2.1.
Cc1ccc(-n2c(=O)c3c(c4cc(C)ccc4n3C)n(CC(=O)NCCC3=CCCCC3)c2=O)cc1 was read as DT40 TDP1 CPT -9.0% and DT40 TDP1 no CPT -6.2%.
For CCOC(=O)c1cc(S(=O)(=O)N2CCN(c3ccc(C(C)=O)cc3)CC2)[nH]n1 the results were DT40 TDP1 CPT 18.4µM* and DT40 TDP1 no CPT 16.4µM*.
COc1ccc(-c2ccc(C(=O)Nc3cccc(C(F)(F)F)c3)c3occc23)c(C)c1 was read as DT40 TDP1 CPT 23.1µM*, DT40 TDP1 no CPT 20.6µM*, HT1080 IDH1KD tx -26.9%, HT1080-NT tox -10.5% and IL-1B inflam inh -2.5.
CCS(=O)(=O)Nc1ccc(C(=O)CC2(O)C(=O)Nc3ccc(Br)cc32)cc1 (stereo not drawn) was read as DT40 TDP1 CPT 20.6µM*, DT40 TDP1 no CPT 6.51µM*, HT1080 IDH1KD tx -2.6%, ELG1 DNA repair -13.5%, HT1080-NT tox 0.5% and IL-1B inflam inh 31.9.
`COc1cc(NC(=O)Cn2nnc(-c3ccc(C(F)(F)F)cc3)n2)c(C(=O)O)cc1OC` gave DT40 TDP1 CPT -12.5% and DT40 TDP1 no CPT -14.5%.
For CC(=O)N1CCc2cc(S(=O)(=O)NC(CC(C)C)C(=O)NCCc3ccccc3)ccc21 (stereo not drawn) the results were DT40 TDP1 CPT -9.8% and DT40 TDP1 no CPT 5.5%.
CCOC(=O)C1=CCN(S(=O)(=O)c2ccccc2F)C1c1ccc(Cl)cc1 (stereo not drawn) was read as DT40 TDP1 CPT inconclusive, DT40 TDP1 no CPT inconclusive, HT1080 IDH1KD tx -16.3%, HT1080-NT tox -18.8% and IL-1B inflam inh 9.9.
COc1ccc(OCc2nn3c(-c4cccc(OC)c4)nnc3s2)cc1 was read as DT40 TDP1 CPT -10.0%, DT40 TDP1 no CPT -20.6%, HT1080 IDH1KD tx -2.7%, ELG1 DNA repair 0.9%, HT1080-NT tox 0.1% and IL-1B inflam inh -1.2.
CCOc1ccc2c(ccc(/C=C/c3cc(C)c4cccnc4c3O)[n+]2C)c1 was read as DT40 TDP1 CPT 2.59µM*, DT40 TDP1 no CPT 5.17µM*, HT1080 IDH1KD tx 23.1µM*, HT1080-NT tox inconclusive and IL-1B inflam inh inconclusive.
`O=[N+]([O-])c1cc(-c2nc(-c3ccccc3)no2)ccc1NCCc1ccccc1` gave DT40 TDP1 CPT -6.4% and DT40 TDP1 no CPT -12.6%.
`COc1ccc(Nc2oc(-c3ccc(OC)cc3)nc2C#N)cc1` gave DT40 TDP1 CPT 6.2%, DT40 TDP1 no CPT -28.3%, HT1080 IDH1KD tx 6.6%, ELG1 DNA repair inconclusive, HT1080-NT tox -0.3% and IL-1B inflam inh -4.0.
Screening COCCCNC(=O)C[C@H]1C[C@H](C(=O)N2CCCCC2)[C@@]2(CCc3ccccc3)c3[nH]c4ccc(Cl)cc4c3CCN2C1=O returned DT40 TDP1 CPT 8.2µM*, DT40 TDP1 no CPT 4.61µM*, HT1080 IDH1KD tx 4.1%, ELG1 DNA repair 20.6µM*, HT1080-NT tox 7.0% and IL-1B inflam inh -17.4.
`COc1ccc(NC(=O)c2oc3ccc4c(c3c2C)C(=O)CC(C)(C)O4)cc1OC` gave DT40 TDP1 CPT 20.6µM* and DT40 TDP1 no CPT 11.6µM*.
CCNC(=O)C1(C)CCCN(Cc2ccccc2-c2ccccc2)C1 (stereo not drawn) was read as DT40 TDP1 CPT inconclusive, DT40 TDP1 no CPT inconclusive, HT1080 IDH1KD tx 25.4%, HT1080-NT tox 10.4% and IL-1B inflam inh 40.9.
